What all share (test): NCI-60 one-dose screen, 48 h (100 = growth as untreated, 0 = no growth, -100 = all killed)
Holding throughout (conditions): 10 µM unless noted

For assay [1], the system named is HCT-15 colon.
Assay [2] deals with HT29 colon.
For assay [3], the system named is SNB-75 CNS.
Assay [4] has as its system SNB-19 CNS.
Assay [5] has as its system U251 CNS.
Assay [6] concerns PC-3 prostate.
Assay [7] deals with SK-MEL-5 melanoma.
Assay [8] concerns UACC-62 melanoma.
Assay [9] has as its system LOX IMVI melanoma.
Assay [10] concerns SK-MEL-28 melanoma.

The record followed here is PubChem BioAssay (NCI).

Each structure is given as a SMILES string. About 83,000 compounds went through this panel and 20% of them were active in at least one assay; those are over-represented in the sample as a whole.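 Activity criterion: percent growth below 10, measured after cells in 96-well plates were exposed to a single compound concentration for 48 hours.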 Values without a mark were called inactive. Active and inactive are the calls of the source.

`CC(=O)O[C@H]1C[C@@]2(C)[C@@H](C[C@@H](O)[C@H]3[C@@]4(C)CC[C@H](N5CCCC5)[C@@H](C)[C@@H]4CC[C@@]32C)/C1=C(\CCC=C(C)C)C(=O)O`: the growth in assay [1] was 94.5%; in assay [2], 103%; in assay [3], 97.7%; in assay [4], 99.6%; in assay [5], 99.5%; in assay [6], 92.8%. Further, the growth is 96.2% in assay [7], 94.9% in assay [8] and 97% in assay [9].

Take `CN1CCN(CC(=O)N(C)c2ccc(N=C(c3ccccc3)c3c(O)[nH]c4ccc([N+](=O)[O-])cc34)cc2)CC1`: the growth was 56.8% in assay [1]; 22.7% in [2]; 74.3% in assay [3]; 89.2% in [4]; 73.1% in [5]; 47.6% in assay [6]. The growth in [7] was 53%; in assay [8], 102%; in assay [9], 36.3%; in assay [10], 75.4%.

Take `CCOc1cc(\C=N/N=C(N)/C(N)=N\N=C/c2ccc(O)c(OCC)c2)ccc1O`: the growth was 101% in assay [1]; -46.5% (active) in assay [2]; 116% in [3]; 109% in [4]; 95.8% in assay [5]; 82.4% in assay [6]. The growth in assay [7] is 94.2%; in assay [8], 95.3%; in assay [9], 103%.

For `CN(C)C(=S)NN=C(c1ccccn1)c1ccccn1`, the growth in assay [1] was 37.3%; in assay [2] it was 27.9%; in assay [3] it was -22.2% (active); in assay [4] it was 32.7%; in assay [5] it was 18.1%; in [6], 37.7%. Moreover, the growth is -19.8% (active) in assay [7], 9.88% (active) in assay [8], 8.85% (active) in assay [9] and 30.7% in assay [10].

With `Cc1ccccc1NC(=O)Cn1cc(CN2CCN(c3ccnc4cc(Cl)ccc34)CC2)nn1`, the growth in assay [1] was 98.5%; in [2], 105%; in assay [3], 85.8%; in assay [4] it was 93.3%; in assay [5], 100%; in [6], 81.4%. Further, the growth in [7] was 91.2%; in assay [8], 84.3%; in assay [9], 97.7%; in assay [10], 100%.

With `Cc1oc2ccc(O)c(CN3CCCCCC3)c2c1C(=O)Nc1ccc(C(F)(F)F)cc1`, the growth was 45.1% in assay [1]; 80.5% in [2]; 50.6% in assay [3]; 69.9% in assay [4]; 55.1% in assay [5]; 45.7% in assay [6]. Moreover, the growth in [7] is 70%; in [8], 67.3%; in assay [9], 39.2%.

As to `Cn1cc(-c2ccc3occ(-c4cccc(-c5ccncc5)c4)c3n2)cn1`, the growth was 5.33% (active) in assay [1]; 7.76% (active) in assay [2]; -12.8% (active) in assay [3]; 29.4% in assay [4]; 25.4% in [5]; 19.6% in [6]. Besides, the growth was -46.4% (active) in [7], -15.7% (active) in assay [8] and 14.9% in [9].

For the molecule `O=C(Nc1ncc(Cc2ccc(Cl)cc2)s1)C1=NCCCCN1`, the growth was 98.9% in assay [1]; 102% in assay [2]; 102% in [3]; 106% in assay [4]; 106% in [5]; 101% in [6]. The growth was 99.8% in [7], 97.7% in assay [8], 98.7% in assay [9] and 108% in assay [10].

For the molecule `O=c1ccc2c(ccc3ncccc32)o1`, the growth is 108% in [1]; 99.9% in assay [2]; 105% in [3]; 118% in [4]; 109% in [5]; 94.3% in assay [6]. The figures for the growth in assay [7], in assay [8] and in assay [9] were 95%, 112% and 102%, respectively.

As to `COc1cccc(C(=O)Nc2cccc(NC(=O)c3ccccn3)c2)c1`, the growth in assay [1] is 90.7%; in assay [2], 93.1%; in assay [3] it was 90.3%; in assay [4], 108%; in assay [5], 109%; in assay [6] it was 98.3%. Moreover, the growth is 97.3% in assay [7], 96.3% in assay [8] and 95.2% in assay [9].

For `C#Cc1ccc(NC(=O)Cc2ccc(/C=C/C(=O)c3nccn3C)cc2)cc1`, the growth in assay [1] was 23%; in assay [2], 6.76% (active); in [3], 12.7%; in assay [4], 39.3%; in assay [5], 15.1%; in assay [6], 39.6%. The growth in assay [7] is 87.3%; in [8] it was 72.9%; in assay [9], 24.1%; in assay [10] it was 107%.

Regarding `CCOC(=O)c1cnc2sc(-c3ccc(OC)cc3)nc2c1Cl`, the growth is 92.9% in [1]; 116% in [2]; 94.7% in assay [3]; 104% in [4]; 103% in assay [5]; 104% in [6]. Further, the growth in [7] is 84.2%; in assay [8], 88.7%; in assay [9] it was 86.8%; in [10], 99%.

For `COc1cccc(NC(=O)c2sc3nc(C)c(C(=O)c4ccccc4)cc3c2N)c1`, the growth was 87% in assay [1]; 102% in assay [2]; 60.8% in assay [3]; 78% in [4]; 82.8% in [5]; 89.9% in assay [6]. In addition, the growth in assay [7] is 93.8%; in [8] it was 73.1%; in assay [9], 97.8%; in assay [10], 82.2%.

With `CCN(CC)CCCC(Nc1c2ccc(Cl)cc2nc2ccc(OC)cc12)c1ccncc1` (centres undefined), the growth in [1] was 54.8%; in [2], 43.7%; in assay [3], 87%; in [4], 81%; in [5], 79.3%; in assay [6], 66.6%. The growth is 88.4% in [7], 103% in [8], 63% in assay [9] and 85.6% in assay [10].

For the molecule `Cc1cc(=O)oc2cc(Oc3nc(-c4ccccc4)cn4c(-c5ccccc5)cnc34)ccc12`, the growth in [1] was 68.6%; in [2], 53.2%; in assay [3], -1.39% (active); in assay [4] it was 64.4%; in [5], 67.3%; in assay [6] it was 39.2%. Further, the growth in assay [7] was 38.3%; in assay [8], 81.4%; in assay [9], 56.4%; in assay [10], 67.6%.

Regarding `O=c1c(/C=C/c2c(O)ccc3ccccc23)nnc2sc(-c3cccc([N+](=O)[O-])c3)nn12`, the growth in assay [1] was 29.1%; in [2], 88.8%; in assay [3], 51.7%; in [4], 50%; in assay [5], 0.449% (active); in [6] it was 52.7%. Also, the growth was 65.2% in assay [7], 32.5% in assay [8], 33.7% in [9] and 54.1% in assay [10].

Consider `COc1cc2c(c(OC)c1OC)CCC(c1cccc(NC(=O)c3cccc(Cl)c3)c1)O2` (centres undefined), for which the growth was 83.6% in [1]; 73.7% in [2]; 85.6% in assay [3]; 91.8% in assay [4]; 91.1% in assay [5]; 66.6% in assay [6]. The growth in [7] is 79.6%; in [8], 68.1%; in [9] it was 96.2%; in [10], 92.1%.

Take `CCOC(=O)c1c(C)c2c(n1Cc1ccccc1)CSc1cc(C#N)c(=O)[nH]c1-2`: the growth in assay [1] was 66.3% [100 µM]; in assay [2], 71% [100 µM]; in assay [3], 25.4% [100 µM]; in [4] it was 89.3% [100 µM]; in assay [5], 49.8% [100 µM]; in assay [6], 70% [100 µM]. Besides, the growth in [7] was 100% [100 µM]; in assay [8], 70.9% [100 µM]; in assay [9], 72.9% [100 µM]; in [10] it was 105% [100 µM].

Take `COC(=O)c1c(C)nc(C)c2c1C(=O)C(Br)=C(NCCN1CCOCC1)C2=O`: the growth is 87.9% in [1]; 68.2% in [2]; 119% in [3]; 101% in assay [4]; 101% in assay [5]; 86.3% in assay [6]. The growth in assay [7] was 70.8%; in assay [8] it was 55.6%; in [9] it was 82.8%; in assay [10], 113%.

For `Cc1cc(N2CCOCC2)nc(N(CCCNc2ccnc3cc(Cl)ccc23)Cc2ccc3c(c2)OCO3)n1`, the growth in [1] is -31.6% (active); in assay [2], -61% (active); in assay [3] it was -43.3% (active); in assay [4], 40.6%; in [5] it was -47.6% (active); in assay [6], 15.9%. In addition, the growth in assay [7] was -37.2% (active); in [8], -18.4% (active); in assay [9] it was -90.8% (active); in assay [10] it was -42.6% (active).

Take `O=c1cc(-c2nccc3c2[nH]c2ccccc23)c2cc(Cl)ccc2o1`: the growth was 24.3% in assay [1]; 7.6% (active) in [2]; 39.8% in [3]; 43.7% in [4]; 29.6% in [5]; 30.7% in [6]. Also, the growth is 32.1% in assay [7], 45.5% in assay [8], 50.1% in assay [9] and 64.6% in assay [10].

Turning to `COc1cc2nc3cc([N+](=O)[O-])ccc3c(NCCCNCCO)c2cc1OC`, the growth in assay [1] was 41.2%; in assay [2], 1.17% (active); in assay [3], -74.2% (active); in assay [4] it was -19% (active); in [5] it was -45.5% (active); in assay [6], -66.8% (active). Also, the growth in assay [7] was -93.9% (active); in [8] it was -65.2% (active); in assay [9], -63.7% (active); in assay [10], -53.1% (active).

In the case of `N#Cc1c(-c2ccc(F)cc2)cc(-c2cccc(Cl)c2)[nH]c1=O`, the growth was 58.1% in [1]; 110% in [2]; -25.5% (active) in assay [3]; 42.7% in [4]; 39.5% in assay [5]; 72.7% in assay [6]. In addition, the growth in assay [7] was 70.1%; in [8] it was 40.9%; in assay [9] it was 63.6%; in assay [10], 83.9%.

For `COc1cccc(C2C(C#N)=C(N)Oc3c2ccc2ccccc32)c1` (centres undefined), the growth in assay [1] was 9.22% (active); in [2], 7.48% (active); in assay [3], 79.8%; in [4], 37.3%; in assay [5], 24.6%; in assay [6], 21.5%. Further, the growth in [7] is -1.37% (active); in assay [8] it was 37.6%; in [9] it was 14.6%; in assay [10], 69.3%.

In the case of `O=C(NS(=O)(=O)c1ccccc1)n1cc(-c2ccncc2)c(-c2cc(O)cc(Cl)c2)n1`, the growth is 95.9% in [1]; 98.4% in [2]; 82.6% in [3]; 115% in assay [4]; 104% in assay [5]; 95% in assay [6]. In addition, the growth is 98.9% in assay [7], 39.3% in [8], 92.8% in [9] and 67.6% in assay [10].

For the molecule `COc1cc(/C=C2\C(=O)N(CCOc3cc(O)c4c(=O)cc(-c5ccccc5)oc4c3)c3ccccc32)cc(OC)c1O`, the growth was 28% in [1]; 136% in assay [2]; 44.9% in assay [3]; 65.3% in assay [4]; 39.7% in [5]; 76.2% in assay [6]. Further, the growth was 68.1% in assay [7], 24.6% in assay [8], 36.7% in [9] and 83.6% in [10].

Regarding `N#CC1=C(N)Oc2c(ccc3ccccc23)C1c1cc2ccccc2n2nnnc12` (centres undefined), the growth was 11.8% in [1]; 8.73% (active) in [2]; 8.82% (active) in [3]; 26.2% in [4]; 18.7% in [5]; 10.1% in [6]. Further, the growth in assay [7] is 7.97% (active); in [8], 25.4%; in [9], 24.5%; in [10], 39.3%.
